The sample as a whole holds a higher share of hits than the screen did.
IDE exosite FP: exo-site inhibitors of human IDE, primary screen, biochemical, fluorescence anisotropy, probe displacement | Insulin-degrading enzyme (Homo sapiens), P14735 | purified IDE, FL-6b probe fluorescence polarization; hits give low values | z-score at 20 µM | actives 6.3% (n = 17,000);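 active means z-score of -3 or lower, meaning strong loss of probe binding signal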;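 further: His-tagged human IDE residues 42-1019 made in E. coli with 30 nM FL-6b probe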
The depositor's hits bear a star; ! = not confirmed by another sample.

Screening CCC(=O)N1[C@@H]2Cn3c(cccc3=O)[C@H]1[C@@H](C(=O)NC1Cc3ccccc3C1)[C@@H]2CO returned IDE exosite FP 0.058.
Screening O=C(Nc1ccccc1F)N1CCCCN2[C@H](CO)[C@@H](c3ccc(C#Cc4cccnc4)cc3)[C@@H]2C1 returned IDE exosite FP -1.8.
For O=C(CC1CC1)N1CC2(C1)[C@@H](c1ccccc1)[C@@H](CO)N2Cc1ccccn1 the results were IDE exosite FP 0.79.
Screening CC(C)C#Cc1ccc([C@H]2[C@@H](CO)N3C(=O)CN(C(=O)Cc4cccnc4)C[C@H]23)cc1 returned IDE exosite FP 4.3.
For CN(C)CC(=O)N1CC(=O)N2[C@H](CO)[C@@H](c3ccc(-c4ccc(C(=O)N(C)C)cc4)cc3)[C@H]2C1 the results were IDE exosite FP 0.045.
`C(=C\c1ccc(C2[C@@H]3CN(Cc4cccnc4)C[C@H]2N3)cc1)/c1ccccc1` (stereo partly specified) gave IDE exosite FP -4.8*!.
COc1ccccc1C(=O)N1C[C@H]2[C@@H](c3ccccc31)[C@H](CO)N2C(=O)Cc1ccccc1 was read as IDE exosite FP 3.9.
For O=C(Cc1ccccc1)N1CC(=O)N2[C@@H](CO)[C@@H](c3ccc(C#Cc4ccccc4)cc3)[C@@H]2C1 the results were IDE exosite FP 0.82.
`CN(C[C@@H]1[C@H](c2ccccc2)[C@H](CO)N1Cc1ccccn1)S(C)(=O)=O` gave IDE exosite FP 1.2.
O=C(NC[C@@H]1N[C@@H](CO)[C@@H]1c1ccccc1)C1CC1 was read as IDE exosite FP 3.8.
Cc1cccc(-c2ccc([C@H]3[C@@H](CO)N4CCCCN(C(=O)c5cccnc5)C[C@@H]34)cc2)c1 was read as IDE exosite FP -0.85.
Screening CC(C)NC(=O)N1CCCCN2[C@@H](CO)[C@H](c3ccc(C#Cc4ccccc4)cc3)[C@@H]2C1 returned IDE exosite FP -11*.
For OC[C@@H]1[C@H](c2ccc(/C=C/c3ccccc3)cc2)[C@@H]2CN(Cc3ccncc3)CCCCN12 the results were IDE exosite FP -8.5*.
`COc1ccc2c3c([nH]c2c1)[C@@H](CO)N(Cc1cccc(F)c1)CC31CCN(C(C)=O)CC1` gave IDE exosite FP -4.2*.
For Cc1ccccc1-c1ccc([C@H]2[C@H]3CN(C(=O)Cc4ccccn4)CC(=O)N3[C@H]2CO)cc1 the results were IDE exosite FP -8.9*.
`Cc1ccccc1S(=O)(=O)N1CCCCN2[C@@H](CO)[C@H](c3ccc(-c4cccnc4)cc3)[C@@H]2C1` gave IDE exosite FP 2.3.
Screening O=C(c1ccc(F)cc1)N1CCCCN2[C@H](CO)[C@H](c3ccc(/C=C/c4ccccc4)cc3)[C@H]2C1 returned IDE exosite FP -1.6.
CN(C)C(=O)c1ccc(-c2ccc(C3[C@@H]4CN(C(=O)c5cnccn5)C[C@H]3N4)cc2)cc1 (stereo partly specified) was read as IDE exosite FP 2.2.
`COCC(=O)N1CC(=O)N2[C@H](C1)[C@H](c1ccc(-c3ccncc3)cc1)[C@@H]2CO` gave IDE exosite FP -0.78.
For C/C=C/c1ccc([C@H]2[C@@H](CO)N(c3ncc(CC)s3)[C@H]2C#N)cc1 the results were IDE exosite FP 1.3.
`COc1cccc(NC(=O)N2CC(=O)N3[C@H](CO)[C@@H](c4ccc(Br)cc4)[C@H]3C2)c1` gave IDE exosite FP 2.8.
COc1ccc(-c2ccccc2[C@@H]2[C@@H](CO)N(C(=O)NC(C)C)[C@H]2C#N)cc1 was read as IDE exosite FP 0.46.
N#Cc1cccc(-c2ccc(C3[C@H]4CNC[C@@H]3N4Cc3cc(F)ccc3F)cc2)c1 (stereo partly specified) was read as IDE exosite FP 0.55.
`O=C(c1cccnc1)N1CC(=O)N2[C@@H](CO)[C@@H](c3ccc(-c4cccnc4)cc3)[C@@H]2C1` gave IDE exosite FP 2.6.
N#C[C@@H]1[C@H](c2ccc(C#CC3CCCCC3)cc2)[C@H](CO)N1C(=O)c1cccc(F)c1 was read as IDE exosite FP 1.8.
`COCC(=O)N1CCCCN2[C@@H](CO)[C@H](c3ccc(-c4ccc(OC)cc4)cc3)[C@@H]2C1` gave IDE exosite FP 0.91.
`N#C[C@@H]1[C@H](c2ccccc2-c2cccc(F)c2)[C@H](CO)N1C(=O)C1CC1` gave IDE exosite FP 0.092.
`COc1ccccc1-c1ccc([C@H]2[C@H]3CN(C(=O)NC4CCCC4)CCCCN3[C@H]2CO)cc1` gave IDE exosite FP -14*.
For COCC#Cc1ccc([C@H]2[C@H]3CN(C(=O)C4CCOCC4)CC(=O)N3[C@H]2CO)cc1 the results were IDE exosite FP 0.44.
C/C=C/c1ccccc1[C@@H]1[C@@H](C#N)N(C(C)=O)[C@H]1CO was read as IDE exosite FP -1.1.
Screening COc1ccc(-c2ccccc2[C@H]2[C@@H](C#N)N(C(=O)NC3CCCCC3)[C@H]2CO)cc1 returned IDE exosite FP 1.3.

Source: PubChem (Broad Institute)
